In PubChem BioAssay (NCI):
Compounds without any hit were thinned out: in the full panel of roughly 83,000, 20% have a hit.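 Compound tested at a single concentration for 48 hours in 96-well plates; a percent growth value below 10 was scored as active.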 Activity calls are given as the source filed them.

Tests used:
Assay in all cases: NCI-60 one-dose screen, 48 h (100 = growth as untreated, 0 = no growth, -100 = all killed)
Settings in all cases: 10 µM unless noted
NCI-H23 lung = tested on: NCI-H23 lung
NCI-H226 lung = tested on: NCI-H226 lung
HOP-62 NSCLC = tested on: HOP-62 NSCLC
NCI-H460 lung = tested on: NCI-H460 lung
HOP-92 NSCLC = tested on: HOP-92 NSCLC
NCI-H522 lung = tested on: NCI-H522 lung
A549/ATCC NSCLC = tested on: A549/ATCC NSCLC
786-0 renal = tested on: 786-0 renal
COLO 205 colon = tested on: COLO 205 colon
DU-145 prostate = tested on: DU-145 prostate
K-562 leukemia = tested on: K-562 leukemia
MALME-3M melanoma = tested on: MALME-3M melanoma
MDA-MB-231 breast = tested on: MDA-MB-231 breast
RXF 393 renal = tested on: RXF 393 renal
SF-295 CNS = tested on: SF-295 CNS
SF-539 CNS = tested on: SF-539 CNS
UACC-257 melanoma = tested on: UACC-257 melanoma
M14 melanoma = tested on: M14 melanoma
SF-268 CNS = tested on: SF-268 CNS

Measured: growth

Cc1ccnc(Nc2nc3ccccc3[nH]2)n1
inactive: NCI-H23 lung 104% | NCI-H226 lung 108% | HOP-62 NSCLC 97.4% | NCI-H460 lung 100% | HOP-92 NSCLC 99.5% | NCI-H522 lung 103% | A549/ATCC NSCLC 108% | 786-0 renal 94% | COLO 205 colon 113% | DU-145 prostate 123% | K-562 leukemia 97.8% | MALME-3M melanoma 104% | MDA-MB-231 breast 109% | RXF 393 renal 116% | SF-295 CNS 102% | SF-539 CNS 98% | UACC-257 melanoma 105% | M14 melanoma 97%

CC(=O)Nc1ncc(S(=O)(=O)c2ccc([N+](=O)[O-])cc2)s1
inactive: NCI-H23 lung 117% | NCI-H226 lung 105% | HOP-62 NSCLC 93.2% | NCI-H460 lung 113% | HOP-92 NSCLC 110% | NCI-H522 lung 94.3% | A549/ATCC NSCLC 103% | 786-0 renal 98% | COLO 205 colon 106% | DU-145 prostate 113% | K-562 leukemia 99.3% | MALME-3M melanoma 118% | MDA-MB-231 breast 123% | RXF 393 renal 115% | SF-268 CNS 100% | SF-295 CNS 112% | SF-539 CNS 113% | UACC-257 melanoma 104% | M14 melanoma 97.3%

CCCC1OC(c2ccco2)OCC1CC (stereo not given)
inactive: NCI-H23 lung 96.8% | NCI-H226 lung 111% | HOP-62 NSCLC 105% | NCI-H460 lung 113% | HOP-92 NSCLC 105% | NCI-H522 lung 80.5% | A549/ATCC NSCLC 87.5% | 786-0 renal 105% | COLO 205 colon 106% | DU-145 prostate 104% | K-562 leukemia 105% | MALME-3M melanoma 118% | MDA-MB-231 breast 102% | RXF 393 renal 136% | SF-268 CNS 101% | SF-295 CNS 105% | SF-539 CNS 106% | UACC-257 melanoma 93.1% | M14 melanoma 102%

CCCNS(=O)(=O)c1ccc(Cl)cc1
inactive: NCI-H23 lung 104% | NCI-H226 lung 113% | HOP-62 NSCLC 86.6% | NCI-H460 lung 103% | HOP-92 NSCLC 104% | NCI-H522 lung 96.6% | A549/ATCC NSCLC 94.5% | 786-0 renal 97.6% | COLO 205 colon 102% | DU-145 prostate 109% | K-562 leukemia 104% | MALME-3M melanoma 105% | MDA-MB-231 breast 102% | RXF 393 renal 114% | SF-268 CNS 106% | SF-295 CNS 87.8% | SF-539 CNS 98.1% | UACC-257 melanoma 101% | M14 melanoma 101%

CCC(C)C1CCC(O)CC1 (stereo not given)
inactive: NCI-H23 lung 96.3% | NCI-H226 lung 101% | HOP-62 NSCLC 110% | NCI-H460 lung 108% | HOP-92 NSCLC 102% | NCI-H522 lung 101% | A549/ATCC NSCLC 103% | 786-0 renal 100% | COLO 205 colon 112% | DU-145 prostate 101% | K-562 leukemia 99.2% | MALME-3M melanoma 32.8% | MDA-MB-231 breast 112% | RXF 393 renal 108% | SF-268 CNS 99.3% | SF-295 CNS 105% | SF-539 CNS 94.8% | UACC-257 melanoma 103% | M14 melanoma 99%

CCC(=O)Oc1ccc2ccccc2c1
inactive: NCI-H23 lung 100% | NCI-H226 lung 90.2% | HOP-62 NSCLC 81% | NCI-H460 lung 99.9% | HOP-92 NSCLC 86.1% | NCI-H522 lung 99.5% | A549/ATCC NSCLC 99.4% | 786-0 renal 96.9% | COLO 205 colon 102% | DU-145 prostate 113% | K-562 leukemia 107% | MALME-3M melanoma 93.7% | MDA-MB-231 breast 90.2% | RXF 393 renal 105% | SF-268 CNS 97.5% | SF-295 CNS 101% | SF-539 CNS 96.8% | UACC-257 melanoma 96.6% | M14 melanoma 92.2%

CCCCCC(=O)OCCC1CCCCC1
inactive: NCI-H23 lung 96.2% | NCI-H226 lung 101% | HOP-62 NSCLC 98.6% | NCI-H460 lung 105% | NCI-H522 lung 95% | A549/ATCC NSCLC 98.4% | 786-0 renal 106% | COLO 205 colon 101% | DU-145 prostate 98.2% | K-562 leukemia 107% | MALME-3M melanoma 84.1% | MDA-MB-231 breast 114% | RXF 393 renal 104% | SF-268 CNS 93% | SF-295 CNS 108% | SF-539 CNS 97.8% | UACC-257 melanoma 95.9% | M14 melanoma 94%

O=c1[nH]c(=O)c2cc(Cl)cc(Cl)c2[nH]1
inactive: NCI-H23 lung 101% | NCI-H226 lung 96.8% | HOP-62 NSCLC 113% | NCI-H460 lung 112% | HOP-92 NSCLC 104% | NCI-H522 lung 99.7% | A549/ATCC NSCLC 108% | 786-0 renal 101% | COLO 205 colon 117% | DU-145 prostate 136% | K-562 leukemia 106% | MALME-3M melanoma 116% | MDA-MB-231 breast 107% | RXF 393 renal 113% | SF-268 CNS 109% | SF-295 CNS 114% | SF-539 CNS 99.5% | UACC-257 melanoma 93% | M14 melanoma 102%

O=C(NCc1ccccc1)c1cccc([N+](=O)[O-])c1
inactive: NCI-H23 lung 110% | NCI-H226 lung 105% | HOP-62 NSCLC 94.6% | NCI-H460 lung 103% | HOP-92 NSCLC 77.8% | NCI-H522 lung 84.1% | A549/ATCC NSCLC 88.2% | 786-0 renal 94.9% | COLO 205 colon 116% | DU-145 prostate 104% | K-562 leukemia 102% | MALME-3M melanoma 90.5% | MDA-MB-231 breast 91.1% | RXF 393 renal 104% | SF-268 CNS 92.6% | SF-295 CNS 104% | SF-539 CNS 102% | UACC-257 melanoma 88% | M14 melanoma 107%

C/C(=N\N=C(/C)c1cccc([N+](=O)[O-])c1)c1cccc([N+](=O)[O-])c1
inactive: NCI-H23 lung 90.3% | NCI-H226 lung 111% | HOP-62 NSCLC 74.3% | NCI-H460 lung 86.4% | NCI-H522 lung 57.3% | A549/ATCC NSCLC 79.3% | 786-0 renal 77.4% | COLO 205 colon 79.8% | DU-145 prostate 95.3% | K-562 leukemia 98.3% | MALME-3M melanoma 85% | RXF 393 renal 93.9% | SF-268 CNS 80.2% | SF-295 CNS 95.8% | SF-539 CNS 93.4% | UACC-257 melanoma 87.6%
active: M14 melanoma -36.5%

C1C[S+]2CC[S+]1CC2
inactive: NCI-H23 lung 97.9% | NCI-H226 lung 98.3% | HOP-62 NSCLC 104% | NCI-H460 lung 101% | HOP-92 NSCLC 111% | NCI-H522 lung 98.5% | A549/ATCC NSCLC 98.9% | 786-0 renal 111% | COLO 205 colon 116% | DU-145 prostate 105% | K-562 leukemia 104% | MALME-3M melanoma 99.9% | RXF 393 renal 106% | SF-268 CNS 102% | SF-295 CNS 99% | SF-539 CNS 108% | UACC-257 melanoma 94.9% | M14 melanoma 101%

CC(O)C(F)(F)C(F)(F)C(F)(F)F (stereo not given)
inactive: NCI-H23 lung 111% | NCI-H226 lung 102% | HOP-62 NSCLC 104% | NCI-H460 lung 110% | HOP-92 NSCLC 117% | NCI-H522 lung 93.8% | A549/ATCC NSCLC 110% | 786-0 renal 102% | COLO 205 colon 116% | DU-145 prostate 119% | K-562 leukemia 111% | MDA-MB-231 breast 118% | RXF 393 renal 103% | SF-268 CNS 115% | SF-539 CNS 96.6% | UACC-257 melanoma 107% | M14 melanoma 103%

COc1cc2c(c(OC)c1OC)-c1ccc(SC)c(=O)cc1[C@@H](NC1OC(CO)C(O)C(O)C1O)CC2 (stereo not given in full)
active: NCI-H460 lung 3.13% | NCI-H522 lung -16.8% | COLO 205 colon -61.5% | DU-145 prostate 6.12% | K-562 leukemia 4.19% | MDA-MB-231 breast 7.41% | SF-295 CNS -35.8% | SF-539 CNS 1.24%
inactive: NCI-H23 lung 29.9% | NCI-H226 lung 43.4% | HOP-62 NSCLC 25.9% | HOP-92 NSCLC 77.9% | A549/ATCC NSCLC 10.4% | 786-0 renal 19.8% | MALME-3M melanoma 54.6% | SF-268 CNS 22.7% | UACC-257 melanoma 50.5% | M14 melanoma 11.3%

CC(C)C1CCC(C)C(O)C1 (stereo not given)
inactive: NCI-H23 lung 110% | NCI-H226 lung 102% | HOP-62 NSCLC 95.3% | NCI-H460 lung 108% | HOP-92 NSCLC 102% | NCI-H522 lung 92.8% | A549/ATCC NSCLC 88.7% | 786-0 renal 105% | COLO 205 colon 111% | DU-145 prostate 106% | K-562 leukemia 103% | MALME-3M melanoma 109% | MDA-MB-231 breast 93.9% | RXF 393 renal 108% | SF-268 CNS 100% | SF-295 CNS 100% | SF-539 CNS 100% | UACC-257 melanoma 85.6% | M14 melanoma 101%

O=C(O)c1cccc(-n2ncc(Cl)c(Cl)c2=O)c1
inactive: NCI-H23 lung 107% | NCI-H226 lung 101% | HOP-62 NSCLC 100% | NCI-H460 lung 101% | HOP-92 NSCLC 112% | NCI-H522 lung 36% | A549/ATCC NSCLC 102% | 786-0 renal 109% | COLO 205 colon 117% | DU-145 prostate 114% | K-562 leukemia 109% | MALME-3M melanoma 106% | MDA-MB-231 breast 103% | RXF 393 renal 118% | SF-268 CNS 108% | SF-295 CNS 102% | SF-539 CNS 101% | UACC-257 melanoma 89.2% | M14 melanoma 101%

COc1ccc(Nc2cc(Cl)ccc2C(=O)O)cn1
inactive: NCI-H23 lung 102% | NCI-H226 lung 103% | HOP-62 NSCLC 111% | NCI-H460 lung 113% | HOP-92 NSCLC 101% | NCI-H522 lung 100% | A549/ATCC NSCLC 103% | 786-0 renal 111% | COLO 205 colon 103% | DU-145 prostate 110% | K-562 leukemia 100% | MALME-3M melanoma 157% | MDA-MB-231 breast 109% | RXF 393 renal 126% | SF-268 CNS 103% | SF-295 CNS 138% | SF-539 CNS 105% | UACC-257 melanoma 40.3% | M14 melanoma 102%

C=CCc1cc(OC)c(O)c(OC)c1
inactive: NCI-H23 lung 105% | NCI-H226 lung 93.8% | HOP-62 NSCLC 97.4% | NCI-H460 lung 108% | HOP-92 NSCLC 105% | NCI-H522 lung 92.2% | A549/ATCC NSCLC 83.9% | 786-0 renal 102% | COLO 205 colon 105% | DU-145 prostate 107% | K-562 leukemia 119% | MALME-3M melanoma 95.1% | MDA-MB-231 breast 104% | RXF 393 renal 119% | SF-268 CNS 97% | SF-295 CNS 97.3% | SF-539 CNS 92.1% | UACC-257 melanoma 101% | M14 melanoma 101%
